According to PubChem BioAssay AID1117319 (Southern Research Institute, 2015):
“And” between values parts separate entries of the source, which are not always exact repeats. Identical values can stand only once. Screen size: about 260,000 compounds; about 1,500 (0.58%) were called active. Inconclusive results (about 5%) are left out.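 How the source made its calls: active means inhibition above a set limit at one or more doses, reproduced on every date tested; inconclusive means results disagree between test dates, or hit never tested in dose response; inactive means the rest.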 A selection follows. Potency and affinity values are given separately.

biological target: Virion infectivity factor (Human immunodeficiency virus type 1 group M subtype B (isolate BH10)) + Virion infectivity factor (Human immunodeficiency virus type 1 group M subtype B (isolate BRU/LAI)) + Virion infectivity factor (Human immunodeficiency virus type 1 group M subtype B (isolate PCV12)) + Virion infectivity factor (Human immunodeficiency virus type 1 group M subtype B (isolate HXB2)) + DNA dC->dU-editing enzyme APOBEC-3G (Homo sapiens) (UniProt P69720+P69721+P69722+P69723+Q9HC16); test: inhibitors of Vif binding to APOBEC3G peptide, primary screen, biochemical, TR-FRET, GST-Vif 1-94, biotin-A3G peptide, dose response retest (AID 1117319); conditions: active compounds read high;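 further: Vif residues 1-94 fused to GST binding biotinylated APOBEC3G peptide 110-148; 0% = full assay without inhibitor and 100% = GST in place of GST-Vif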

inhibition, inactive:
Cc1ccc(O)c(Sc2cc(C)ccc2O)c1 3.64%
CNCc1ccccc1Sc1cccc(O)c1 -4.96%
CNCc1ccccc1Sc1ccc(OC)cc1 4.31%
CNCc1ccccc1Sc1cccc2ccccc12 -4.29%
O=C(COc1cc(F)ccc1[N+](=O)[O-])Nc1ccc2c(c1)OCO2 -6.99%
CNCCCOc1cccc(Oc2ccccc2)c1 9.66%
COc1cccc2cc(C(=O)c3ccccc3)oc12 -4.51%
O=C(NCc1ccc2c(c1)OCO2)c1ccccn1 10.1%
O=C(Nc1ccc2c(c1)OCO2)c1cc2ncc(Br)cn2n1 6.91%
O=C(NN1CCOCC1)c1cc(-c2ccc(Cl)c(Cl)c2)nc2ccccc12 -15.2%
CC1CC(OCC(O)CN2CCOCC2)CC(C)(C)C1 (stereo not given) -2.99%
N#CCC(=O)Nc1ccc(C(=O)OC(C(=O)Nc2cc(C(F)(F)F)ccc2Cl)c2ccccc2)cc1 (stereo not given) 6.13%
CCOC(=O)C(=NC1CCS(=O)(=O)C1)NNc1cc(Cl)ccc1Cl (stereo not given) 11.7%
CCOC(=O)CCCn1ncn2c(cc3occc32)c1=O 7.22%
COC(=O)Cn1ncn2cccc2c1=O 31%
CC1CCCCC1NC(=O)CCNS(=O)(=O)c1ccc2c(c1)CCC(=O)N2 (stereo not given) 6.16%
COC(=O)c1ccc(C)c(NC(=O)c2nn(C)c(=O)c3ccccc23)c1 0.46%
CCCn1nc(C(=O)Nc2cccc(C(=O)OC)c2)c2ccccc2c1=O 0.28%
CCN(C(=O)C1CCCCC1)c1nnc(-c2cccnc2)s1 -11.9%
O=C(C1CCCN1S(=O)(=O)c1cccc2cccnc12)N1CCc2ccccc2C1 (stereo not given) 8.45%
O=C(C1CCN(S(=O)(=O)c2cccc3cccnc23)CC1)N1CCN(c2ccccc2)CC1 3.12%
O=C1CCCN1CCCNC(=S)Nc1cccc2ccccc12 30.4%
CC(C)OC(=O)CSc1nnc(-c2ccncc2)n1N -2.43%
O=c1cc(CN2CCCc3ccccc32)nc2sccn12 22%
O=c1cc(CN2CCc3ccccc32)nc2sccn12 23.2%
Cc1ccc(CCNc2ncnc(Cl)c2N)cc1 -3.15%
Cc1nn(C)cc1/C=N\NC(=O)c1ccc(Cn2cc(Cl)cn2)cc1 -3.19%
COc1cccc(C(C#N)N2N=C(C)CC2(C)C)c1O (stereo not given) -2.38%
COc1cc(C(C#N)N2CCCCC2)ccc1O (stereo not given) 7.46%
O=S(=O)(Nc1cccc(-n2cnnn2)c1)c1ccccc1F -7.41%
Oc1c(C=Nc2ccccc2)sc2ccccc12 -6.91%
COc1ccc(N=Cc2sc3ccccc3c2Cl)cc1 0.88%
CCCOc1ccc(NC(N)=O)cc1OCCC 0.61%
C=C1CCN([C@H](C(=O)NCc2ccc(OC)cc2)C(C)C)S(=O)(=O)c2ccccc21 2.28%
CCCn1nnc(NC(=O)c2ccc(-c3cc(Cl)ccc3Cl)o2)n1 3.66%
O=C(NNC(=O)c1ccc(Cl)c(Cl)c1)c1cccnc1 -10.1%
COCc1nnc(NS(=O)(=O)c2ccc(Cl)cc2)s1 -13.7%
Cc1cc[n+](CCC(=O)O)c2ccccc12 27.6%
Cc1ccnc2ccc(P(=O)(c3ccccc3)c3ccccc3)cc12 -4.5%
CC[n+]1ccc(C[n+]2ccccc2)c2ccccc21 31.8%
Nc1ccc(S(=O)C(F)(F)F)cc1 (stereo not given) -4.35%
CC(C)CN(C(=O)COC(=O)Cc1c[nH]c2ccccc12)C1CCS(=O)(=O)C1 (stereo not given) -1.62%
Cn1cnc([N+](=O)[O-])c1C(=O)Nc1cccc([N+](=O)[O-])c1 -0.16%
CCc1ccc(NC(=O)CSCc2ccc(C(=O)O)cc2)cc1 2.67%
O=C(/C(=C(\[O-])c1ccccc1)[n+]1ccc2ccccc2c1)c1ccc(Cl)cc1 -6.22%
Cc1cc(C)c(S(=O)(=O)Nc2cc(SCC(=O)O)c(O)c3ccccc23)cc1C 29.4%
Cc1ccc(C)c(S(=O)(=O)Nc2cc(SCC(=O)O)c(O)c3ccccc23)c1 30.9%
COC(=O)c1cc2sccc2n1CC(=O)Nc1ccc(OC)c(OC)c1OC -6.58% and -2.62%
Cc1ccc(-c2nnc3n2CCCCC3)cc1 32.1%
C1CCc2nnc(-c3nnc4n3CCCCC4)n2CC1 -7.36%
O=C(Nc1cccc2nsnc12)c1ccc2c(c1)OCO2 -0.24%
COc1cccc(OCC(O)CN2CCN(c3ccc(Cl)cc3)CC2)c1 (stereo not given) 2.34%
COc1ccc(O)c(/C=N/c2sc(C)c(C)c2C#N)c1 10.1%
COc1ccc(S(=O)(=O)N2CCOCC2)cc1C(=O)Nc1cc(C)on1 2.2%
CCOC(=O)C1=C(C)OC(N)=C(C#N)C1c1c(C)nn(-c2ccc(C)cc2)c1Cl (stereo not given) 1.7%
Cc1nn(-c2ccccc2)c(Cl)c1C1C(C#N)=C(N)Oc2c1c(C)nn2-c1ccccc1 (stereo not given) 2.03%
CC(=O)c1cccc(OCc2cc(C(=O)N(C)Cc3nccs3)no2)c1 -3%
CC(C)(C)c1ccc(N2C(=O)CC(C/C=C/c3ccccc3)C2=O)cc1 (stereo not given) -5.69%
O=C(COC(=O)c1ccc(NS(=O)(=O)c2cccs2)cc1)NCC1CCCO1 (stereo not given) -1.37%
O=C(COC(=O)c1ccc(S(=O)(=O)Nc2ccccc2)cc1)NCc1ccco1 3.75%
CC1CC(=O)Nc2ccccc2N1C(=O)CN1C(=O)C(=O)N(C)C1=O (stereo not given) 3.84%
CC(=O)Nc1ccc(/C=N/Nc2nncc3ccccc23)cc1 -1.2%
Cc1cccc(C)c1NC(=O)COC(=O)CN1C(=O)C2CCCCC2C1=O (stereo not given) -6.55%
O=C1C2C3C=CC(C3)C2C(=O)N1c1ccccc1 (stereo not given) 23.8%
O=C1C2C3CCC(CC3)C2C(=O)N1c1ccccc1 (stereo not given) 3.86%
